# Assay results taken from PMC7862700, “An all-to-all approach to the identification of sequence-specific readers for epigenetic DNA modifications on cytosine”.
# Tests used:
# Assay in all cases: DAPPL (digital affinity profiling via proximity ligation, sequencing); 10 mM Tris-HCl pH 7.5, 50 mM NaCl, 1 mM DTT, 4% glycerol, room temperature, 30 min; GST-TFs on glutathione beads, 16-mer random dsDNA library, 0.1% formaldehyde crosslink after washing; high values mean tight binding
# [1] = biological target: T1, FLI1 (Homo sapiens, UniProt Q01543 1-452); conditions: protein: recombinant; tags: N-terminal GST; dsDNA, one strand shown
# T1 sequence: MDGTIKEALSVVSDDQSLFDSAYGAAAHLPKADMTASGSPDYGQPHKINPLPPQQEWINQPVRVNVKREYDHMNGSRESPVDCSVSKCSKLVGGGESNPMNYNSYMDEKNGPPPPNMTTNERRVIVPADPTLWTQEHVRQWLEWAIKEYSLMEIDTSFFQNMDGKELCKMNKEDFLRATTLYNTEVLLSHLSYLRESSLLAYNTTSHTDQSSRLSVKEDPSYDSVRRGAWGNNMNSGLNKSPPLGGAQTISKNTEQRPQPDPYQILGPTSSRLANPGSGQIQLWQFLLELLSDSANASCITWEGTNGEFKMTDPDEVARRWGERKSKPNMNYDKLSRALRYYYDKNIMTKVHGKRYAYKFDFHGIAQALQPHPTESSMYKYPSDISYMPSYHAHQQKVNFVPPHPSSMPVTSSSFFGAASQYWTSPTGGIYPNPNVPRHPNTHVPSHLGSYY
# Summary of the method: (§1)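 A tag-only sample was pooled with DNA-barcoded human transcription factors that had been expressed in yeast as GST fusions and captured on glutathione beads. The pools were incubated for 30 min at room temperature with 200 nmole of a random double-stranded 16-mer DNA library in Tris/NaCl/DTT/glycerol buffer, then washed, crosslinked with 0.1% formaldehyde, proximity-ligated (BsaI/T4 ligase, 1 h, 37 °C), PCR-amplified and sequenced on an Illumina NextSeq500. Binding signal is each hexamer's read frequency for a factor divided by its frequency for the tag-only sample.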
# [2] = biological target: T2, ELK1 (Homo sapiens, UniProt P19419 1-428); conditions: protein: recombinant; tags: N-terminal GST; dsDNA, one strand shown
# T2 sequence: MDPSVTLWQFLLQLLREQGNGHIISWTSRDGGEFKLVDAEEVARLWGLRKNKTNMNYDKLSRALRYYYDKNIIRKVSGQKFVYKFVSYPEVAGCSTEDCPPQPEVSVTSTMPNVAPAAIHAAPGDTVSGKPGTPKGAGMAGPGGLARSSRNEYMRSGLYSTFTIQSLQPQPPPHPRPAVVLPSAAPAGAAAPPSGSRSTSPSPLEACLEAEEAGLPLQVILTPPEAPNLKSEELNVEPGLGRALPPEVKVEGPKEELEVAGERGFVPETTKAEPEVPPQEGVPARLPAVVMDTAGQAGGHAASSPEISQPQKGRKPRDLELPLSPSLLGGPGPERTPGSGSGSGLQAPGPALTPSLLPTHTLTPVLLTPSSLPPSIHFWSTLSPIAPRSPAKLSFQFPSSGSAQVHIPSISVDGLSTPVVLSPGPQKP
# Summary of the method: as §1
# [3] = biological target: T3, GABPA (Homo sapiens, UniProt Q06546 1-454); conditions: protein: recombinant; tags: N-terminal GST; dsDNA, one strand shown
# T3 sequence: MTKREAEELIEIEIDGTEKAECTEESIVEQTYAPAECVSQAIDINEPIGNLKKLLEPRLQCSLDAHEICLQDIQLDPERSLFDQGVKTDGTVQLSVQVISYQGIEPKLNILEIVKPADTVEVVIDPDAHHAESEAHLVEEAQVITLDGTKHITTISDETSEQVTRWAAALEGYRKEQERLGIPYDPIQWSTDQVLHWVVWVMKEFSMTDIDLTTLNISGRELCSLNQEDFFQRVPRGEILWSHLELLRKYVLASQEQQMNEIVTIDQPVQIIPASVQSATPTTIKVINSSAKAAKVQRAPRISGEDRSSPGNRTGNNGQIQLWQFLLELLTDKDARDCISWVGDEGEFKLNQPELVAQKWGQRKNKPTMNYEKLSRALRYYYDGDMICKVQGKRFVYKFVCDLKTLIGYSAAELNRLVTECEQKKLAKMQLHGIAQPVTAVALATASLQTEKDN
# Summary of the method: as §1
# [4] = biological target: T4, ERG (Homo sapiens, UniProt P11308 1-479); conditions: protein: recombinant; tags: N-terminal GST; dsDNA, one strand shown
# T4 sequence: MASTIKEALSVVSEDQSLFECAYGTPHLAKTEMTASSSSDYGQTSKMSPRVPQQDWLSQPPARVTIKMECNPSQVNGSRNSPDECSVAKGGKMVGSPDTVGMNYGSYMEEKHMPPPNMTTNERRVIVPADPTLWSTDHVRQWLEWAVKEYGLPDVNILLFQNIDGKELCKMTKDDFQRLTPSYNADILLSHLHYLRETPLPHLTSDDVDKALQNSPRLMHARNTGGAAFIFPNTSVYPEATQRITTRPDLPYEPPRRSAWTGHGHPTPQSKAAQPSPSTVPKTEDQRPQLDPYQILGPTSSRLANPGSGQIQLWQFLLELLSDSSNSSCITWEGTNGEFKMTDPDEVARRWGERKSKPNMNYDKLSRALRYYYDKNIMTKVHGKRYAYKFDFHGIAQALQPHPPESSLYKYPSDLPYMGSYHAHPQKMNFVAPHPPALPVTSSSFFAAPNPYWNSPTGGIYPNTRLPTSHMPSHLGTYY
# Summary of the method: as §1
# [5] = biological target: ELF1 (Homo sapiens, UniProt P32519 1-619); conditions: protein: recombinant; tags: N-terminal GST; dsDNA, one strand shown
# Summary of the method: as §1
# [6] = biological target: T5, EHF (Homo sapiens, UniProt Q9NZC4 1-300); conditions: protein: recombinant; tags: N-terminal GST; dsDNA, one strand shown
# T5 sequence: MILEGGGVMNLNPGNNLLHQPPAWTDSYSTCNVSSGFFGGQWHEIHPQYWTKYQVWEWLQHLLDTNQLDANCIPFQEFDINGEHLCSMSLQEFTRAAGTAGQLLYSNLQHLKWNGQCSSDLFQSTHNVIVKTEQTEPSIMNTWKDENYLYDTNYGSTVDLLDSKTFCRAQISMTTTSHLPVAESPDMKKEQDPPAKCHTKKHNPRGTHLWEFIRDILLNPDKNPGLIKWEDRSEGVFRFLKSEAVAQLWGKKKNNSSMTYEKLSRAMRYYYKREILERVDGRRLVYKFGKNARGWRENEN
# Summary of the method: as §1
# [7] = biological target: SPIB (Homo sapiens, UniProt Q01892 1-262); conditions: protein: recombinant; tags: N-terminal GST; dsDNA, one strand shown
# Summary of the method: as §1
# [8] = biological target: T6, ELK3 (Homo sapiens, UniProt P41970 1-407); conditions: protein: recombinant; tags: N-terminal GST; dsDNA, one strand shown
# T6 sequence: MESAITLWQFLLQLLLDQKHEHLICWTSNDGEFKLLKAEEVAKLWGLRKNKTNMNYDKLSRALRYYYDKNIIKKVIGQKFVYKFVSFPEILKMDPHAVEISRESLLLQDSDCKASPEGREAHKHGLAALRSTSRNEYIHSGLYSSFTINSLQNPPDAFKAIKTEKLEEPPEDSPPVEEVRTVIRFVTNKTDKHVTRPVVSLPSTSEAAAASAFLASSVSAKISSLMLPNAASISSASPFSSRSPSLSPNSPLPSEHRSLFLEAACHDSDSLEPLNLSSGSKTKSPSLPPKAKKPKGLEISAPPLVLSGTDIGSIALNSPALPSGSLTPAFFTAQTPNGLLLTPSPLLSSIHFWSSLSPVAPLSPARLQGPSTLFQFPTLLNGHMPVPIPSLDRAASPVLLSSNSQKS
# Summary of the method: as §1
# [9] = biological target: T7, FEV (Homo sapiens, UniProt Q99581 1-238); conditions: protein: recombinant; tags: N-terminal GST; dsDNA, one strand shown
# T7 sequence: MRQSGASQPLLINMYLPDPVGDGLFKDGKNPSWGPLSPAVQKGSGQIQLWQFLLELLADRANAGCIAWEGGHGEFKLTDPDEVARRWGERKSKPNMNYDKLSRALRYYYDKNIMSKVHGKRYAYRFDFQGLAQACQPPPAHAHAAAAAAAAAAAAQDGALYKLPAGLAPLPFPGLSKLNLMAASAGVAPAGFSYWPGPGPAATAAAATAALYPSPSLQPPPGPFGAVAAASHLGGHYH
# Summary of the method: as §1
# [10] = biological target: ETV5 (Homo sapiens, UniProt P41161 1-510); conditions: protein: recombinant; tags: N-terminal GST; dsDNA, one strand shown
# Summary of the method: as §1
# [11] = biological target: HSF1 (Homo sapiens, UniProt Q00613 1-529); conditions: protein: recombinant; tags: N-terminal GST; chain copies: 3; dsDNA, one strand shown
# Summary of the method: as §1
# [12] = biological target: T8, SPIC (Homo sapiens, UniProt Q8N5J4 1-248); conditions: protein: recombinant; tags: N-terminal GST; dsDNA, one strand shown
# T8 sequence: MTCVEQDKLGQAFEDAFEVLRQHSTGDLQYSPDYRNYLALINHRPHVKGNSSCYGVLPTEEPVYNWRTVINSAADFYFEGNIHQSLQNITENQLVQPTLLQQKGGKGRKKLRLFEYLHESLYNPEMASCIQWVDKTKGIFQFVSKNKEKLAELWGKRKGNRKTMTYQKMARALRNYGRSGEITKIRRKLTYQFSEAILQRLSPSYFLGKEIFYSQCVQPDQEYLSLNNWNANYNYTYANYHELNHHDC
# Summary of the method: as §1
# [13] = biological target: ELF4 (Homo sapiens, UniProt Q99607 1-663); conditions: protein: recombinant; tags: N-terminal GST; dsDNA, one strand shown
# Summary of the method: as §1
# [14] = biological target: T9, ETV2 (Homo sapiens, UniProt O00321 1-342); conditions: protein: recombinant; tags: N-terminal GST; dsDNA, one strand shown
# T9 sequence: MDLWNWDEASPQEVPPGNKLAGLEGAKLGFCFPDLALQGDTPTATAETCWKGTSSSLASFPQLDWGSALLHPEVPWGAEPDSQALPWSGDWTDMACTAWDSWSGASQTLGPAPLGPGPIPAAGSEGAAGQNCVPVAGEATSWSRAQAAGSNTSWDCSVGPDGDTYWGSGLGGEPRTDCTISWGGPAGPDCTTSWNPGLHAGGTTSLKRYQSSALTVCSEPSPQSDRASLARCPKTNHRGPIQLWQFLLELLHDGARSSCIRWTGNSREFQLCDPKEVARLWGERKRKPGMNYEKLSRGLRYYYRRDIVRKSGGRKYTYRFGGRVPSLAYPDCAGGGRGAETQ
# Summary of the method: as §1
# [15] = biological target: CRX (Homo sapiens, UniProt O43186 1-299); conditions: protein: recombinant; tags: N-terminal GST; dsDNA, one strand shown
# Summary of the method: as §1
# [16] = biological target: ETV1 (Homo sapiens, UniProt P50549 1-477); conditions: protein: recombinant; tags: N-terminal GST; dsDNA, one strand shown
# Summary of the method: as §1
# ELF4, sequence (Q99607 whole entry): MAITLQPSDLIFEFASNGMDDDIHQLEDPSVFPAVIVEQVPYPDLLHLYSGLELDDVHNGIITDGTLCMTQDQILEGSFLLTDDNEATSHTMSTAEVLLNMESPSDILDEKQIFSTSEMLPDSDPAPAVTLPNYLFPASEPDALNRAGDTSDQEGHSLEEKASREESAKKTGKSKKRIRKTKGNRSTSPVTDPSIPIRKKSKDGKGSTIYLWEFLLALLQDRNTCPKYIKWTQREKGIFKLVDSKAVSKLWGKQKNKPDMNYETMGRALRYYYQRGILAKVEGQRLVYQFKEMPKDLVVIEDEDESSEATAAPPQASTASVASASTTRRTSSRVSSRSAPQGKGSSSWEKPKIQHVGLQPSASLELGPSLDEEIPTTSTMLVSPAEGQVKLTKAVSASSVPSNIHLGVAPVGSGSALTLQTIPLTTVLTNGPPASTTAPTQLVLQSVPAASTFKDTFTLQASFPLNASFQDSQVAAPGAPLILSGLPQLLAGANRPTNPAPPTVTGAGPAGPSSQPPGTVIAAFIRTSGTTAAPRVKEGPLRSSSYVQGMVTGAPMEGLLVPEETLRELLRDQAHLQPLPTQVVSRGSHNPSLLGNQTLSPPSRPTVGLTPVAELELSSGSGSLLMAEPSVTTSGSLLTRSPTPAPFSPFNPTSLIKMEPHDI
# ETV1, sequence (P50549 whole entry): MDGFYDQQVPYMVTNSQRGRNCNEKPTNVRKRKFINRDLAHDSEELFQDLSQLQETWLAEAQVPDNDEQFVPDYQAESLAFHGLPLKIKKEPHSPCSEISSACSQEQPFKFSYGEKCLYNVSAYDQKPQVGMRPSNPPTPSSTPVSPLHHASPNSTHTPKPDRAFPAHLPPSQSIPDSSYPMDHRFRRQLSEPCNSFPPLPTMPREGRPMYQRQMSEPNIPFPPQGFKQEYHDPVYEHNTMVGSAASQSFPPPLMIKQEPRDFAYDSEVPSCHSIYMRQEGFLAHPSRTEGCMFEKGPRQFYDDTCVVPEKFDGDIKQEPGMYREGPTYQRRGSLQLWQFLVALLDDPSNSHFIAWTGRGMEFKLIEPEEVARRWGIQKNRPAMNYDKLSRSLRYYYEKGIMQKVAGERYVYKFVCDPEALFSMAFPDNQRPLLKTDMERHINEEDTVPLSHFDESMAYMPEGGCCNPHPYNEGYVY
# ETV5, sequence (P41161 whole entry): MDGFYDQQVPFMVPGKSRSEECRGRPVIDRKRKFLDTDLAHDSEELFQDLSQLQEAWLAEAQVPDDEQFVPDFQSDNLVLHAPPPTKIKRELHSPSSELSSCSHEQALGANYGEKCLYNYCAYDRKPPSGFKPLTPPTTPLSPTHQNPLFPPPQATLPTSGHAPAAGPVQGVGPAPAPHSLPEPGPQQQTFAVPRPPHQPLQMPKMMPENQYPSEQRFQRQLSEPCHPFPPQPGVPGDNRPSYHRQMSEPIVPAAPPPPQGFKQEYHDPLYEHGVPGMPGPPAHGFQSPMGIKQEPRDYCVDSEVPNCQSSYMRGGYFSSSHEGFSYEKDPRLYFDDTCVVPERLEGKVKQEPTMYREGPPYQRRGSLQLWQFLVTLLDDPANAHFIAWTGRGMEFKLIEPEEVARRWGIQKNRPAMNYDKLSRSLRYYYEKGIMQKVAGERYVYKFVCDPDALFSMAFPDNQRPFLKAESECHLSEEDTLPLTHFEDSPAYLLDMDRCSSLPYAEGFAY
# HSF1, sequence (Q00613 whole entry): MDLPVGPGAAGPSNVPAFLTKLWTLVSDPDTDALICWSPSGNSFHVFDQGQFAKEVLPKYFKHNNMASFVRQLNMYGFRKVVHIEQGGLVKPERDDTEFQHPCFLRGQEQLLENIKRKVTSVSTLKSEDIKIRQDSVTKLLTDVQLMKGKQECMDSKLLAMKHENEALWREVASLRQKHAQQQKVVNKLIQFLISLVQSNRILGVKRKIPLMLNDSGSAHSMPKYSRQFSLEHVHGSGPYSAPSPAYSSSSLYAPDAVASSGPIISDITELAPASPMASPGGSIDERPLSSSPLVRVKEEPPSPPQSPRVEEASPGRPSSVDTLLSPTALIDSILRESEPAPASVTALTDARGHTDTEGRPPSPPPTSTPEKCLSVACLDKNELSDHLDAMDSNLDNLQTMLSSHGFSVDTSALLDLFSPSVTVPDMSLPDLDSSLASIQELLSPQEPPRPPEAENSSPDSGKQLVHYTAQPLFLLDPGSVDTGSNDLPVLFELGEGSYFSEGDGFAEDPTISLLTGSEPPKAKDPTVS
# SPIB, sequence (Q01892 whole entry): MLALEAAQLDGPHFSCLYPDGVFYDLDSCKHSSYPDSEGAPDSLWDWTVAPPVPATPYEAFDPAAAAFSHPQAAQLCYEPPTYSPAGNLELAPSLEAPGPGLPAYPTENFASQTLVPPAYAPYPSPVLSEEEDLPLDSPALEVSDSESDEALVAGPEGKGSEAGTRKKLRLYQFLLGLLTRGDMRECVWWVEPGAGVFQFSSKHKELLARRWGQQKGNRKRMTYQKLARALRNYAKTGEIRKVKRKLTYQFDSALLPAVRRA
# ELF1, sequence (P32519 whole entry): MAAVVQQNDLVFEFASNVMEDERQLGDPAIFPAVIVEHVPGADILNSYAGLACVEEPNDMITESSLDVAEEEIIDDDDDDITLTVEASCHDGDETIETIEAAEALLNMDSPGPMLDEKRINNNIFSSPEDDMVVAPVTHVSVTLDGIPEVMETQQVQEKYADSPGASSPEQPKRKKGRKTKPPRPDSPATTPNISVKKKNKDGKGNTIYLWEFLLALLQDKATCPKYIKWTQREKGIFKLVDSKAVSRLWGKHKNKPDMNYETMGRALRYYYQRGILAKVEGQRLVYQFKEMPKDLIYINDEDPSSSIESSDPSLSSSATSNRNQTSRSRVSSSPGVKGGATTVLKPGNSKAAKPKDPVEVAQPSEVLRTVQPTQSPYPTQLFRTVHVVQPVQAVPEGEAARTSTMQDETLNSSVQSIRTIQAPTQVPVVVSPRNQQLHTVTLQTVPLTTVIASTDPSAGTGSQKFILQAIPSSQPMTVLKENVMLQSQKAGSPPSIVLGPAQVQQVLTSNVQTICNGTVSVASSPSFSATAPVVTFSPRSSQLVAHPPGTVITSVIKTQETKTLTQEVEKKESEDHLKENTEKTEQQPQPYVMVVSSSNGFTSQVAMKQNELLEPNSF
# CRX, sequence (O43186 whole entry): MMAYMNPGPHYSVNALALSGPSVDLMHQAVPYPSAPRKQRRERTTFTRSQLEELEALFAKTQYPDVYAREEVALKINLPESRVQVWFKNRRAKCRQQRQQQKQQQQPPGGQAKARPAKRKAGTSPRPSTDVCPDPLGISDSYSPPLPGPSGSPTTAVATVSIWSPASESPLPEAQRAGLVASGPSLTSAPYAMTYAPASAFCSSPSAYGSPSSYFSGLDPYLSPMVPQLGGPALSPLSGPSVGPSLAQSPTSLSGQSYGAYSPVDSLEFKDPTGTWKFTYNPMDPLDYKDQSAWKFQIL
sequence,measurement,setting,value
ATACCA,binding signal,[1],"1.02 fold enrichment (6-mer frequency, TF over GST control)"
same,binding signal,[2],"1.07 fold enrichment (6-mer frequency, TF over GST control)"
same,binding signal,[3],"1.02 fold enrichment (6-mer frequency, TF over GST control)"
same,binding signal,[4],"1.01 fold enrichment (6-mer frequency, TF over GST control)"
same,binding signal,[5],"1.06 fold enrichment (6-mer frequency, TF over GST control)"
same,binding signal,[6],"1.08 fold enrichment (6-mer frequency, TF over GST control)"
same,binding signal,[7],"1.01 fold enrichment (6-mer frequency, TF over GST control)"
same,binding signal,[8],"1.06 fold enrichment (6-mer frequency, TF over GST control)"
same,binding signal,[9],"1.08 fold enrichment (6-mer frequency, TF over GST control)"
same,binding signal,[10],"1.01 fold enrichment (6-mer frequency, TF over GST control)"
same,binding signal,[11],"1.03 fold enrichment (6-mer frequency, TF over GST control)"
same,binding signal,[12],"1.03 fold enrichment (6-mer frequency, TF over GST control)"
same,binding signal,[13],"1.09 fold enrichment (6-mer frequency, TF over GST control)"
same,binding signal,[14],"1.08 fold enrichment (6-mer frequency, TF over GST control)"
same,binding signal,[15],"1.04 fold enrichment (6-mer frequency, TF over GST control)"
same,binding signal,[16],"1.05 fold enrichment (6-mer frequency, TF over GST control)"
